Targets with a hit are over-represented here; the source holds about 7,900 in all. About 0.6% of all pairs of compound and target were hits.
How the values were obtained:
Assay in all cases: log2 fold change, soluble protein after heating vs DMSO (PISA); higher = thermal stabilisation; K562 cells, 10 uM, 30 min; active = over 0.2 and 3.5 SD of the protein, either way, in both replicates (recomputed)
[1] = compound: NC(=O)Nc1cc(-c2cccc(F)c2)sc1C(=O)N[C@H]1CCCNC1
In short: (§1)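 K562 cells at 2×10^6 cells/mL were exposed to 10 μM compound for 30 min, then aliquots were heated for 3 min across 48°C-58°C, pooled, and extracted in PBS containing 0.5% NP-40 at 4°C. The supernatant after 21,000xg for 90 min was taken as soluble protein and measured by TMTpro 16plex LC-MS/MS with channel sums equalised. Thermal stability is reported relative to control samples, with values from duplicates. Fold changes are given on a log2 scale.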

[2] = compound: NC(=O)c1cnc(N[C@@H]2CCCC[C@@H]2N)nc1Nc1cccc(-n2nccn2)c1
In short: as §1

[3] = compound: NC1(c2ccc(-c3nc4ccn5c(=O)[nH]nc5c4cc3-c3ccccc3)cc2)CCC1
In short: as §1

[4] = compound: NCC(=O)Nc1ccc(-n2nc(C(F)(F)F)cc2-c2ccc3c(ccc4ccccc43)c2)cc1
In short: as §1

[5] = compound: Nc1ccccc1NC(=O)c1ccc(CNC(=O)OCc2cccnc2)cc1 [entinostat]
In short: as §1

[6] = compound: O=C(CCCCCCC(=O)Nc1ccccc1)NO [vorinostat]
In short: as §1

[7] = compound: O=C(CCCCCCNC(=O)c1cnc(N(c2ccccc2)c2ccccc2Cl)nc1)NO [citarinostat]
In short: as §1

[8] = compound: O=C(O)c1ccc2c(c1)nc(Nc1cccc(Cl)c1)c1ccncc12 [silmitasertib]
In short: as §1

[9] = compound: O=C1NC(=O)C(c2cnc3ccccn23)=C1c1cn2c3c(cc(F)cc13)CN(C(=O)N1CCCCC1)CC2
In short: as §1

[10] = compound: c1cc(OCCN2CCCCC2)cc(-c2n[nH]c3ccc(-c4nnc[nH]4)cc23)c1
In short: as §1

Measured: log2 fold change

EEF1B2 (UniProt P24534)
UniProt P24534, sequence (P24534 whole entry, looked up): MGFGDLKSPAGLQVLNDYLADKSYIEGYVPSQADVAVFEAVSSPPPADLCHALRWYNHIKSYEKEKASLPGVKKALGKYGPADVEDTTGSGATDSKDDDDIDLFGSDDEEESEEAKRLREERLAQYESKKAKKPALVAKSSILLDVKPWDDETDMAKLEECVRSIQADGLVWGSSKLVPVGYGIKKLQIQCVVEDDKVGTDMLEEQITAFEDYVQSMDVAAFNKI
inactive: [1] 0.012 | [2] -0.112 | [3] -0.035 | [4] -0.09 | [5] 0.04 | [6] 0.02 | [7] 0.004 | [8] 0.027 | [9] -0.007 | [10] -0.035

ERCC6 (UniProt Q03468)
UniProt Q03468, sequence (Q03468 whole entry, looked up): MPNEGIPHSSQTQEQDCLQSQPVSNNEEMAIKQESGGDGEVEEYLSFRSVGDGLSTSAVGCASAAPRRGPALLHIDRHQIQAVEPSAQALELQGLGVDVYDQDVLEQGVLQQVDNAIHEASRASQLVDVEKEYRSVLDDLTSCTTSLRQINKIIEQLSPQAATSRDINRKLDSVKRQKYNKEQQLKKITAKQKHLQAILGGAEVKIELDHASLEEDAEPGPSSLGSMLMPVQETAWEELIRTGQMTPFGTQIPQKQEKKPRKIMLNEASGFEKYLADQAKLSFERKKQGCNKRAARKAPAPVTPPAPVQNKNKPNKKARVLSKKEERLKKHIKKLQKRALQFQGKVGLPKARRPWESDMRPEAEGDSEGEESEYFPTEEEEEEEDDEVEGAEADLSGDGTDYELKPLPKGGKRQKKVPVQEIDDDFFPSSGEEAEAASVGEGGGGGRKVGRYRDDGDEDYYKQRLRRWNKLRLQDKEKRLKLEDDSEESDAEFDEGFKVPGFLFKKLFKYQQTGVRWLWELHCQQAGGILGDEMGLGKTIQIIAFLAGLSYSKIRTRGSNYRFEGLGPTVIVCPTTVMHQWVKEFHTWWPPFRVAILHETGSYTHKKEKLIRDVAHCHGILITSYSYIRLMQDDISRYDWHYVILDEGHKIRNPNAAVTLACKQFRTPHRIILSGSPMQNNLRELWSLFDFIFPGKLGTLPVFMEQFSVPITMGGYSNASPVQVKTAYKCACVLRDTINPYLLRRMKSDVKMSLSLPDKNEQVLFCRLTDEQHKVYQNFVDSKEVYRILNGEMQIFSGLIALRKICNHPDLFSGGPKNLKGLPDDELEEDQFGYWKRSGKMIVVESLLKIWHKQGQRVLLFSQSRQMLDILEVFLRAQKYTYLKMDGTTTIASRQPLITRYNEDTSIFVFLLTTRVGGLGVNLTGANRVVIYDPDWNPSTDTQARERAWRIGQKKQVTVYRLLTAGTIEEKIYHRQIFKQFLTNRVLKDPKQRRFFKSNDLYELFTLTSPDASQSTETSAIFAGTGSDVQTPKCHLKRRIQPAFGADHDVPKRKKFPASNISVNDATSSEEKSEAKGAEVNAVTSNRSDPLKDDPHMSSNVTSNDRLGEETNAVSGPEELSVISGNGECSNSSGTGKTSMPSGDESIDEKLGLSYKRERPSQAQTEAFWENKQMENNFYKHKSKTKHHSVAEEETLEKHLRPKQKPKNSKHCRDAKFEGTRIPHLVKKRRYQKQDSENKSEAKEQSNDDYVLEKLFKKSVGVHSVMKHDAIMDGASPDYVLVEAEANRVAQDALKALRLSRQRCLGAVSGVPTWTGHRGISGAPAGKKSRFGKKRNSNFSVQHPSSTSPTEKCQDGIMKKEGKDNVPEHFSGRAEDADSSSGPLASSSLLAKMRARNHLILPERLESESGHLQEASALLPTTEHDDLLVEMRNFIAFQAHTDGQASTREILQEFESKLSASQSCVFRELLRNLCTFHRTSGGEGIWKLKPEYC
inactive: [1] -0.288 | [2] -0.022 | [3] -0.062 | [4] 0.034 | [5] -0.191 | [6] -0.003 | [7] -0.213 | [8] 0.079 | [9] 0.013 | [10] -0.236

DDX39A (UniProt O00148)
inactive: [1] -0.067 | [2] -0.04 | [3] 0.057 | [4] -0.042 | [5] -0.003 | [6] 0.048 | [7] -0.006 | [8] -0.011 | [9] -0.107 | [10] -0.233

EXOC6 (UniProt Q8TAG9)
active: [6] 0.324
inactive: [1] -0.052 | [2] -0.091 | [3] -0.258 | [4] -0.078 | [5] 0.045 | [7] 0.023 | [8] 0.049 | [9] 0.03 | [10] 0.007

EDC3 (UniProt Q96F86)
UniProt Q96F86, sequence (Q96F86 whole entry, looked up): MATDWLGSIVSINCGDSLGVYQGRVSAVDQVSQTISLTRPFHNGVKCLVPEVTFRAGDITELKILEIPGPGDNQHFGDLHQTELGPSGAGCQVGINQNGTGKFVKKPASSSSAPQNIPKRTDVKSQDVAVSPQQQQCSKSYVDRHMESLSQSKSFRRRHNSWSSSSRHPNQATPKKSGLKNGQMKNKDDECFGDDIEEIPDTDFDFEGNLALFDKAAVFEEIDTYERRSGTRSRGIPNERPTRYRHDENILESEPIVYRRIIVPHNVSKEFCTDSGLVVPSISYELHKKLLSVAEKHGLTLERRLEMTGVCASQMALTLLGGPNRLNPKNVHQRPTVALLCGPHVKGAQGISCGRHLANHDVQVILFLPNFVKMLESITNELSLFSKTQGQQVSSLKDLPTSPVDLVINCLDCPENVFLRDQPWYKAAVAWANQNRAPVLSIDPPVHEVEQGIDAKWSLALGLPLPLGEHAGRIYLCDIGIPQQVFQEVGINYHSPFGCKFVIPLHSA
inactive: [1] -0.162 | [2] -0.229 | [3] -0.119 | [4] -0.075 | [5] 0.07 | [6] 0.154 | [7] 0.042 | [8] -0.047 | [9] -0.068 | [10] -0.152

F5 (UniProt P12259)
inactive: [1] -0.095 | [2] -0.08 | [3] 0.048 | [4] -0.024 | [5] -0.045 | [6] -0.016 | [7] -0.019 | [8] 0.127 | [9] 0.084 | [10] 0.002

FADS3 (UniProt Q9Y5Q0)
UniProt Q9Y5Q0, sequence (Q9Y5Q0 whole entry, looked up): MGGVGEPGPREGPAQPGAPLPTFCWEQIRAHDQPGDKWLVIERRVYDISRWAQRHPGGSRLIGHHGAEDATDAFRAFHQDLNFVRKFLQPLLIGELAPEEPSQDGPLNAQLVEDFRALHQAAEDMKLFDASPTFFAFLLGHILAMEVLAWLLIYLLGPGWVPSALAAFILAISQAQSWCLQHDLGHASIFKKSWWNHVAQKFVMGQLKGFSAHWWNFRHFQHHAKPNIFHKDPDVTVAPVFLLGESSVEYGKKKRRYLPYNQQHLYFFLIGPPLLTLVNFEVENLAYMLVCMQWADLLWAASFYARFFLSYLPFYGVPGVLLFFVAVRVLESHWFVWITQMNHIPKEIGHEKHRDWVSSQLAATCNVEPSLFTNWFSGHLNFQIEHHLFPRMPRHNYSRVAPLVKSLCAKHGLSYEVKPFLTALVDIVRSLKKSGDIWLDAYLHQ
inactive: [1] -0.086 | [2] -0.096 | [3] -0.074 | [4] 0.079 | [5] -0.06 | [6] 0.024 | [7] 0.022 | [8] -0.008 | [9] 0.259 | [10] -0.034

DTYMK (UniProt P23919)
inactive: [1] 0.005 | [2] -0.011 | [3] -0.169 | [4] -0.014 | [5] -0.035 | [6] 0.043 | [7] 0.047 | [8] -0.04 | [9] -0.058 | [10] -0.071

EHD2 (UniProt Q9NZN4)
inactive: [1] -0.034 | [2] -0.048 | [3] -0.072 | [4] -0.096 | [5] 0.033 | [6] 0.055 | [7] 0.048 | [8] 0.012 | [9] -0.04 | [10] -0.015

CUEDC2 (UniProt Q9H467)
inactive: [1] 0 | [2] -0.105 | [3] -0.043 | [4] -0.056 | [5] -0.009 | [6] -0.039 | [7] 0.096 | [8] 0.008 | [9] -0.055 | [10] 0.002

DBNL isoform 3 (UniProt Q9UJU6)
UniProt Q9UJU6, sequence (Q9UJU6 whole entry, looked up): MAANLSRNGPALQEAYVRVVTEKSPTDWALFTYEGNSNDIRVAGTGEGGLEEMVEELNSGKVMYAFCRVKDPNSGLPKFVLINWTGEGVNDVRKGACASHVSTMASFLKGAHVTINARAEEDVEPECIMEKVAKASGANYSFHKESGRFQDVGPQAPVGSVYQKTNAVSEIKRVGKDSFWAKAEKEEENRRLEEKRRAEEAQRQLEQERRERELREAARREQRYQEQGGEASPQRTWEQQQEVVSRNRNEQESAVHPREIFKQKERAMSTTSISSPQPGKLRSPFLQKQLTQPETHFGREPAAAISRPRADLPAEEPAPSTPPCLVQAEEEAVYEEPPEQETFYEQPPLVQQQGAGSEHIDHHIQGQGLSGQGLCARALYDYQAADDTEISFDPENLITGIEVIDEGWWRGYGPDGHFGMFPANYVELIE
inactive: [1] 0.021 | [2] -0.022 | [3] -0.109 | [4] -0.061 | [5] -0.003 | [6] -0.01 | [7] 0.063 | [8] 0.058 | [9] 0.012 | [10] 0.007

EXOSC10 (UniProt Q01780)
inactive: [1] -0.49 | [2] -0.054 | [3] 0.014 | [4] -0.189 | [5] -0.339 | [6] 0.039 | [7] -0.125 | [8] 0.041 | [9] -0.044 | [10] 0.01

ESS2 (UniProt Q96DF8)
inactive: [1] 0.036 | [2] 0.048 | [3] -0.078 | [4] 0.069 | [5] -0.027 | [6] -0.012 | [7] 0.014 | [8] 0.04 | [9] 0.033 | [10] -0.017

CUX1 isoform 3 (UniProt P39880)
inactive: [1] -0.016 | [2] -0.006 | [3] -0.034 | [4] -0.076 | [5] -0.028 | [6] 0.034 | [7] 0.019 | [8] 0.046 | [9] -0.022 | [10] -0.004

DTNBP1 (UniProt Q96EV8)
inactive: [1] -0.022 | [2] -0.011 | [3] -0.038 | [4] -0.063 | [5] 0.033 | [6] 0.091 | [7] -0.001 | [8] -0.013 | [9] -0.032 | [10] -0.042

ERLIN1 (UniProt O75477)
UniProt O75477, sequence (O75477 whole entry, looked up): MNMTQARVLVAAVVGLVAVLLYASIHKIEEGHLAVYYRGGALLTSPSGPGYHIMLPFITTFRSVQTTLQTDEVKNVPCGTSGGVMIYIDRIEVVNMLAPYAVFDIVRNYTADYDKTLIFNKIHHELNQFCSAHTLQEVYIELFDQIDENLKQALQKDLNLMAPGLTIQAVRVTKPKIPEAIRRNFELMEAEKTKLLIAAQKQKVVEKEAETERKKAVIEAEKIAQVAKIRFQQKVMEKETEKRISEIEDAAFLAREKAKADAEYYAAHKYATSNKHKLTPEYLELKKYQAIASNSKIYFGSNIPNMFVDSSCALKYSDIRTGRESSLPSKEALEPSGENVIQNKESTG
inactive: [1] 0.083 | [2] -0.068 | [3] -0.066 | [4] -0.043 | [5] 0.111 | [6] 0.074 | [7] -0.01 | [8] -0.009 | [9] 0.084 | [10] -0.045

ESYT1 isoform 2 (UniProt Q9BSJ8)
inactive: [1] 0.062 | [2] 0.004 | [3] -0.004 | [4] -0.044 | [5] 0.086 | [6] 0.122 | [7] 0.033 | [8] 0.041 | [9] 0.187 | [10] -0.048

CTNNB1 (UniProt P35222)
inactive: [1] -0.14 | [2] -0.06 | [3] -0.18 | [4] -0.2 | [5] -0.078 | [6] -0.001 | [7] 0.093 | [8] 0.03 | [10] -0.107
active: [9] 1.3

DIP2A (UniProt Q14689)
inactive: [1] -0.056 | [2] 0.007 | [3] -0.356 | [4] 0.017 | [5] 0.002 | [6] 0.031 | [7] 0.043 | [8] 0.1 | [9] -0.016 | [10] 0.004

EXOC2 (UniProt Q96KP1)
UniProt Q96KP1, sequence (Q96KP1 whole entry, looked up): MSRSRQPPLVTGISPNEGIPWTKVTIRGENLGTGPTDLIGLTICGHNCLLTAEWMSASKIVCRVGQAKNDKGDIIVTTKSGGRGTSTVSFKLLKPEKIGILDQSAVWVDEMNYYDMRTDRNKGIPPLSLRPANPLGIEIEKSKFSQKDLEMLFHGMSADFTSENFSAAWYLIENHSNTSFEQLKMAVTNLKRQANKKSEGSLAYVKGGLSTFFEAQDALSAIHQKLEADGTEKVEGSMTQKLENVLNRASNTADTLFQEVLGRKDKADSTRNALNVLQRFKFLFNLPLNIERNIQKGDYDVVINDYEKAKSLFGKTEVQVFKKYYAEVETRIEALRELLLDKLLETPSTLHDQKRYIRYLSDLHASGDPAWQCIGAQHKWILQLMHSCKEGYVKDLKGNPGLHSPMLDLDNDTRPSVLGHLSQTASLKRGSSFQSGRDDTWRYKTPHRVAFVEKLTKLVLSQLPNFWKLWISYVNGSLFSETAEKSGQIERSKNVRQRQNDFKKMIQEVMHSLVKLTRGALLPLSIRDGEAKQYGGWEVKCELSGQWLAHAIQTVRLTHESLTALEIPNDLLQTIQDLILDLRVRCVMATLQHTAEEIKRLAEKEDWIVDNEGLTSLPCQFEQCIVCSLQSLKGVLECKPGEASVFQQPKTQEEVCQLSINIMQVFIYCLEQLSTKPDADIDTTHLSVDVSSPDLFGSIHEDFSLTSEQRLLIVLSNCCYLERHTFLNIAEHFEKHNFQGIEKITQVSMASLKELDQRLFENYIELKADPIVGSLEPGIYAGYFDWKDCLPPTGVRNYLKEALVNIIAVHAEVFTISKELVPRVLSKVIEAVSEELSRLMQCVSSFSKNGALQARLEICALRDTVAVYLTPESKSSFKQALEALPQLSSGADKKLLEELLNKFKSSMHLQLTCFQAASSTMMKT
inactive: [1] 0.039 | [2] -0.084 | [3] -0.218 | [4] -0.024 | [5] 0.052 | [6] -0.013 | [7] 0.105 | [8] 0.035 | [9] 0.028 | [10] -0.102

DPP8 (UniProt Q6V1X1)
active: [7] -0.325
inactive: [1] -0.243 | [2] -0.126 | [3] -0.04 | [4] -0.079 | [5] -0.124 | [6] -0.021 | [8] 0.063 | [9] -0.114 | [10] 0.219

DBN1 isoform 3 (UniProt Q16643)
UniProt Q16643, sequence (Q16643 whole entry, looked up): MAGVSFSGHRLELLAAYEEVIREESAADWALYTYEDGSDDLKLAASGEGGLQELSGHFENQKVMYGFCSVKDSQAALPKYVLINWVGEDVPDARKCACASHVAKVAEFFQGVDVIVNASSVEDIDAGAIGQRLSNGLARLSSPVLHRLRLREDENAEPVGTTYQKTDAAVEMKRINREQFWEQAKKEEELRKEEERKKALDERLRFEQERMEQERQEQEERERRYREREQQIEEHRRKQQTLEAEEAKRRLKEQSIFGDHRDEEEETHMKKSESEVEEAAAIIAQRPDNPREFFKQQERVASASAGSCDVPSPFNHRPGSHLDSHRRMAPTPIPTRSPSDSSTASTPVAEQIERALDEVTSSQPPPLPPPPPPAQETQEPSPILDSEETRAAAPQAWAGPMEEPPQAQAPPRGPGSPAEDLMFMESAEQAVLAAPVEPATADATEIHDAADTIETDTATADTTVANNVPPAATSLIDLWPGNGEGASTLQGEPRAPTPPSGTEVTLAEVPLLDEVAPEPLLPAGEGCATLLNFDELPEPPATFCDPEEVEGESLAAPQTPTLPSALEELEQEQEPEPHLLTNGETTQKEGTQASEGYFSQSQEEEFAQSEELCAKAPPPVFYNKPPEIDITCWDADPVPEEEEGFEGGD
inactive: [1] 0.098 | [2] 0.027 | [3] -0.039 | [4] -0.003 | [5] -0.036 | [6] 0.128 | [7] -0.032 | [8] 0.066 | [9] -0.03 | [10] -0.053

DYNC1LI2 (UniProt O43237)
inactive: [1] 0.093 | [2] -0.021 | [3] 0.206 | [4] -0.075 | [5] -0.026 | [6] 0.075 | [7] -0.101 | [8] 0.214 | [9] 0.158 | [10] -0.108

CYBA (UniProt P13498)
inactive: [1] -0.028 | [2] -0.141 | [3] -0.044 | [4] -0.13 | [5] -0.004 | [6] 0.018 | [7] -0.01 | [8] 0 | [9] -0.01 | [10] -0.041

FAM3A (UniProt P98173)
active: [3] -0.21
inactive: [1] 0.022 | [2] -0.028 | [4] 0.006 | [5] -0.097 | [6] -0.01 | [7] 0 | [8] -0.015 | [9] 0.034 | [10] -0.028

EED, A0A5F9ZI63
inactive: [1] 0.03 | [2] 0.053 | [3] 0.037 | [4] -0.029 | [5] -0.039 | [6] 0.021 | [7] 0.098 | [8] 0.078 | [9] 0.065 | [10] -0.078

DIAPH1 (UniProt O60610)
inactive: [1] -0.156 | [2] -0.085 | [3] -0.067 | [4] -0.064 | [5] 0.024 | [6] 0.066 | [7] 0.056 | [8] 0.115 | [9] 0.178 | [10] -0.046

ERCC2 (UniProt P18074)
inactive: [1] -0.015 | [2] -0.011 | [3] -0.109 | [4] 0.004 | [5] 0.014 | [6] 0.045 | [7] 0.103 | [8] -0.052 | [9] -0.092 | [10] -0.039

ERLIN2 (UniProt O94905)
inactive: [1] 0.04 | [2] -0.047 | [3] -0.01 | [4] -0.062 | [5] 0.032 | [6] 0.048 | [7] 0.011 | [8] 0.002 | [9] 0.069 | [10] -0.044

DCAF6 isoform 3 (UniProt Q58WW2)
inactive: [1] 0 | [2] 0.019 | [3] 0.026 | [4] 0.007 | [5] -0.005 | [6] 0.003 | [7] 0.021 | [8] 0.045 | [9] -0.009 | [10] -0.008

Reference: the supplement of paper PMC10849652
